Cav3 T inh – human Cav3.2 channel inhibition, primary screen. O95180. Cav3.2-expressing cells, Fluo-4 calcium fluorescence FDSS; stronger effect = lower value. B-score at 10 µM. 100,000 compounds, 4% hits. AID 449739;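 active = single-dose well whose peak fluorescence ratio is a statistical outlier from its plate by either plate-standardised score or position-corrected B-score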
D1 mod – allosteric modulators of human D1 dopamine receptor | AID 641 | P21728 | B-score at 10 µM | 58,000 compounds, 5.9% hits | HEK293 D1, CRE-luciferase, dopamine EC30 potentiation; actives deviate in either direction;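 active = luminescence count or its row- and column-corrected plate score outside the 99.7% band of the plate's sample wells, on either side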
DAT uptake mod – human DAT dopamine uptake with cocaine, either direction. Q01959. LLC-PK1 hDAT cells, [14C]-dopamine uptake with cocaine IC80; actives deviate in either direction. B-score at 10 µM. 110,000 compounds, 1.3% hits. AID 449768;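 active = Z score or B-score, a plate-position-corrected score, falls beyond the plate's 99.7% confidence bounds, in either direction; inactive = both scores lie inside the 99.7% bounds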;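 also: scored against the spread of the other compound wells on the same plate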
PostGolgi ctrl – growth of the yeast control strain, post-Golgi counter-screen; AID 738; inhibition, % at 10 µM; 98,000 compounds, 5% hits; efflux-deficient yeast background strain, growth absorbance A615, 16 h
PostGolgi yeast – growth inhibition of a yeast mutant, post-Golgi transport screen | post-Golgi transport phenotypic cell assay | AID 739 | 98,000 compounds, 0.9% hits | inhibition, % at 10 µM;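 also: yeast cells grown in 1536-well plates; yeast grown about 18 h at 30C before absorbance read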
PLAP act – human PLAP activation; purified PLAP enzyme, luminescent substrate read-out; stronger effect = higher value; activation fold at 20 µM; 96,000 compounds, 1.2% hits; in the data active = activation fold above about 2
Target sequence (P05187 whole entry, looked up): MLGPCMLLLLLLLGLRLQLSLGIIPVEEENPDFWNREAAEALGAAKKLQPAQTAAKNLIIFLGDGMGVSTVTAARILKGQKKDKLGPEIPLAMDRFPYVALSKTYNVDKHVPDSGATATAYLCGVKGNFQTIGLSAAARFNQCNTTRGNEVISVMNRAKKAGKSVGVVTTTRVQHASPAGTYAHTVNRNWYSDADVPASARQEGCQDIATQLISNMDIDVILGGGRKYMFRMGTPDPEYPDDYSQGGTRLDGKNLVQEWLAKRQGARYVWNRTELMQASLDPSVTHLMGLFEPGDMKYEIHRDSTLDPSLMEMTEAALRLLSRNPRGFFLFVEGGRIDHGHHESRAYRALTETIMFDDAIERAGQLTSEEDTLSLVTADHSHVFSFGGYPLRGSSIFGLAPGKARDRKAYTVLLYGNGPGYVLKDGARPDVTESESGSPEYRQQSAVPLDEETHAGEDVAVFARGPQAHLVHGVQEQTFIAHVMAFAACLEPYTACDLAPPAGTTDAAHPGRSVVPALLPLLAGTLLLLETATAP
Starred values were filed as active, the others as inactive; . = no result shown. The list is not random: actives were taken first. Their share in the collection is about 12%. Rule as the data show it, unless noted: active = inhibition above about 30%; inactive = the rest.

SMILES	Cav3 T inh	D1 mod	DAT uptake mod	PostGolgi ctrl	PostGolgi yeast	PLAP act
Cc1nc(C)n(CC(O)COc2ccc3c(c2)CCC3)n1 (stereo not drawn)	-0.0068	-0.15	0.043	9	4	1.4
Cn1c(=O)c2c(nc(N3CCNCC3)n2Cc2cccc3ccccc23)n(C)c1=O	0.17	0.21	-0.017	8	-4	1.5
CC(NC(=O)c1cccnc1)C(c1cccs1)N1CCN(C)CC1 (stereo not drawn)	0.47	.	-0.72	0	-5	1
CN1C(=S)SC(/[N+]([O-])=C\c2ccccc2)C1(C)C (stereo not drawn)	0.34	.	-1.4	6	15	1.1
O=C(c1cc2c(ccc3ccccc32)o1)N1CCN(c2ncc(C(F)(F)F)cc2Cl)CC1	-3.8	.	0.4	23	-10	1.2
Cc1ccc(C(=O)c2cn[nH]c2-c2cc(Cl)ccc2O)cc1	-1.8	-0.75	-0.99	38*	0	2.3*
COc1ccc(N=C2S/C(=C\c3ccc(N4CCOCC4)o3)C(=O)N2CCc2c[nH]c3ccccc23)cc1	-2.7	.	-0.42	32*	12	1.2
Cc1nn(-c2cc(N3CCCCCC3)ccc2[N+](=O)[O-])c(=O)c2ccccc12	0.0084	.	-0.32	5	1	1
Cc1nc2c(C)cccn2c1/C(O)=C1\C(=O)C(=O)N(CCN2CCOCC2)C1c1cccs1 (stereo not drawn)	0.12	.	-0.47	4	-3	1.1
O=C(Nc1ccccc1C(=O)NC(Cc1ccccc1)C(=O)NC1CCCCCC1)c1ccccc1 (stereo not drawn)	-5.3*	.	-0.13	12	2	1
Cc1cc(C)c2nc(N3CCC(C(=O)NCCCN4CCCCC4)CC3)sc2c1	0.11	.	2.9	5	-3	2*
COc1nc(-c2ccccc2)ccc1-c1noc(-c2ccccc2F)n1	-0.95	0.007	-1.6	3	-2	1
O=C(CCCCCn1c(=O)[nH]c2ccccc2c1=O)NCCCN1CCN(c2ccccc2F)CC1	.	-1.8	.	5	-7	1.5
COc1c(Cl)cc(Cl)cc1C(=O)Nc1ccccc1N1CCN(C(C)=O)CC1	-0.053	-0.34	.	.	.	.
Cc1ccc2nc(NCc3ccccc3)[nH]c2c1	-1.1	.	-0.26	10	9	.
O=c1cc(-c2ccc(Cl)c(Cl)c2)[nH][nH]1	0.28	0.39	-0.38	-13	10	1.2
CCOC(=O)c1c(N)sc(C(O)(C(F)(F)F)C(F)(F)F)c1-c1ccccc1	-2.7	.	-0.57	32*	3	1.6
COC(=O)C1=C(CSc2nc3ccccc3o2)NC(=O)NC1c1cc(C)ccc1C (stereo not drawn)	.	-1.1	0.15	49*	-1	1.1
O=C1c2cc(CO)cc(O)c2C(=O)c2c(O[C@@H]3OC(CO)[C@@H](O)[C@@H](O)[C@@H]3O)cccc21 (stereo partly drawn)	1.7	.	-0.84	.	.	.
c1coc(CN(Cc2ccco2)c2ncnc3c2oc2ccccc23)c1	-3.7	.	1.2	.	.	.
CCCCc1c(O)nc(SCC(=O)Nc2ccc3c(c2)CCC3)[nH]c1=O	-5.7*	0.83	0.78	1	4	1.1
O=C(Cn1c(S(=O)(=O)Cc2ccccc2)nc2ccccc21)N1CCCCC1	0.089	0.48	0.8	35*	-18	0.9
CC(C)=CCc1cc([C@@H]2CC(=O)c3ccc(O)c(CC=C(C)C)c3O2)ccc1O	-2.8	.	-0.061	.	.	.
Cc1sc2nc(CN3CCOCC3)nc(Oc3ccc(NC(=O)c4ccco4)cc3)c2c1C	0.092	0.78	1.7	29	5	.
O=C1CCCCCN1CSc1nc2ccccc2s1	-2.1	1.3	-0.034	46*	-6	1.3
SMILES	Cav3 T inh	D1 mod	DAT uptake mod	PostGolgi ctrl	PostGolgi yeast	PLAP act
Cc1ccc(S(=O)(=O)NC(CC(C)C)C(=O)NCc2ccco2)cc1 (stereo not drawn)	0.99	.	0.2	4	-1	0.9
Brc1c(OCCOCCn2cncn2)ccc2ccccc12	-0.16	1.4	0.61	8	-10	1.5
COCCn1c(C)c(C(=O)O)sc1=S	-0.85	0.28	-0.062	9	-7	0.8
COc1ccc(OCC(=O)N2CCN(c3cccc(Cl)c3)CC2)cc1	-4.5*	.	0.95	18	-8	1.2
Cc1cc2ncn(/N=C/c3cc(Br)ccc3O)c2cc1C	0.47	-0.01	-1.8	35*	11	1.6
Cc1ccsc1C1Nc2ccc3ncccc3c2C2=C1C(=O)CC(C)(C)C2 (stereo not drawn)	-3.9*	.	-1.7	10	-3	1.1
